# Activity calls are given as the source filed them.
# Legend:
# [1] = binders of probe aFSTL3 on microarray, primary screen, stem cell growth factor project, biochemical, small-molecule microarray, fluorescence 635/667 (AID 1064); settings: higher = more signal;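 further: measures binding of the biotinylated anti-FSTL3 antibody to printed compounds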
# [2] = binders from COS7 lysate, DM2A8 probe, primary screen, torsin A project, cell lysate, small-molecule microarray, fluorescence 635/667 (AID 1065); settings: higher = more signal, COS7 lysate expressing mutant human TOR1A
# [3] = binders of probe aFGF2 on microarray, primary screen, stem cell growth factor project, biochemical, small-molecule microarray, fluorescence 635/667 (AID 1067); settings: higher = more signal;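 further: measures binding of biotinylated aFGF2 protein to printed compounds on slides; z-score merges feature fluorescence and signal-to-noise across triplicate slides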
# [4] = binders of probe aFGF10 on microarray, primary screen, stem cell growth factor project, biochemical, small-molecule microarray, fluorescence 635/667 (AID 1071); settings: higher = more signal;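 further: score merges 667 nm spot intensity and signal to noise from triplicate slides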
# [5] = biological target: Neurogenic locus notch homolog protein 2 (Homo sapiens) (UniProt Q04721); assay: Notch2 binders on small-molecule microarrays, primary screen, biochemical, small-molecule microarray, 635 nm fluorescence, stem cell growth factors (AID 1073); settings: Notch2 binding, higher = more signal
# [6] = biological target: Pro-neuregulin-1, membrane-bound isoform (Homo sapiens) (UniProt Q02297); assay: NRG1 binders on small-molecule microarrays, primary screen, psychiatric disease protein project, biochemical, small-molecule microarray, fluorescence 635/667 (AID 1075); settings: NRG1 binding, 635 nm fluorescence, higher = more signal;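 further: score combines 667 nm spot fluorescence with signal to noise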
# [7] = system: Neuregulin-1 EGF-like domain; assay: binders of neuregulin-1 EGF-like domain, primary screen, biochemical, small-molecule microarray, 635 nm fluorescence (AID 1081); settings: small-molecule microarray binding, higher = more signal;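 further: binding of the protein to compounds printed on small-molecule microarray slides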
# [8] = FRG1 promoter luciferase signal modulators, primary screen, FRG1 inhibition for FSHD, cell-based, C2C12 myotubes, firefly/Renilla luciferase, luminescence (AID 1084); settings: higher = more signal, called active from +8 up or from −8 down
# [9] = binders of probe aFST on microarray, primary screen, stem cell growth factor project, biochemical, small-molecule microarray, fluorescence 635/667 (AID 1086); settings: higher = more signal;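 further: score merges 667 nm fluorescence with signal-to-noise of each printed compound spot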
# [10] = binders of probe aHhip on microarray, primary screen, stem cell growth factor project, biochemical, small-molecule microarray, fluorescence 635/667 (AID 1087); settings: higher = more signal;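 further: score merges spot fluorescence at 667nm with spot signal to noise ratio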
# Sequence of Pro-neuregulin-1, membrane-bound isoform (Homo sapiens) (Q02297 whole entry, looked up, the tested form may be a part, canonical isoform): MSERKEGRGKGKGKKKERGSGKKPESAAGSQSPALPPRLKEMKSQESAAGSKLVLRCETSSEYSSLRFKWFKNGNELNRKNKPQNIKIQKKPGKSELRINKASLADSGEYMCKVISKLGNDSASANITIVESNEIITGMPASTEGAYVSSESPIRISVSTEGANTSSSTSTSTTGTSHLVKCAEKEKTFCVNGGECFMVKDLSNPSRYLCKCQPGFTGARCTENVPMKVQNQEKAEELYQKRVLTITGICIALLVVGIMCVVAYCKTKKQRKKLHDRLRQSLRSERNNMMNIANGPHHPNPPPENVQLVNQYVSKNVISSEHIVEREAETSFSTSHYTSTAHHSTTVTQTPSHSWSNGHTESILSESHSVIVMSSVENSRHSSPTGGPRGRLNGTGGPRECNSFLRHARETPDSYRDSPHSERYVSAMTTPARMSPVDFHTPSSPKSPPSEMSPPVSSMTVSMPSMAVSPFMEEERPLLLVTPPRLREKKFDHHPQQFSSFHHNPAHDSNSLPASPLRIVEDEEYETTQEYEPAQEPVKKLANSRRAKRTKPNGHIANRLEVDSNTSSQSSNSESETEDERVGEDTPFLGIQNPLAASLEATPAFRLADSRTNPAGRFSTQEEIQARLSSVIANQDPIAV
# Sequence of Neurogenic locus notch homolog protein 2 (Homo sapiens) (Q04721 whole entry, looked up, canonical isoform): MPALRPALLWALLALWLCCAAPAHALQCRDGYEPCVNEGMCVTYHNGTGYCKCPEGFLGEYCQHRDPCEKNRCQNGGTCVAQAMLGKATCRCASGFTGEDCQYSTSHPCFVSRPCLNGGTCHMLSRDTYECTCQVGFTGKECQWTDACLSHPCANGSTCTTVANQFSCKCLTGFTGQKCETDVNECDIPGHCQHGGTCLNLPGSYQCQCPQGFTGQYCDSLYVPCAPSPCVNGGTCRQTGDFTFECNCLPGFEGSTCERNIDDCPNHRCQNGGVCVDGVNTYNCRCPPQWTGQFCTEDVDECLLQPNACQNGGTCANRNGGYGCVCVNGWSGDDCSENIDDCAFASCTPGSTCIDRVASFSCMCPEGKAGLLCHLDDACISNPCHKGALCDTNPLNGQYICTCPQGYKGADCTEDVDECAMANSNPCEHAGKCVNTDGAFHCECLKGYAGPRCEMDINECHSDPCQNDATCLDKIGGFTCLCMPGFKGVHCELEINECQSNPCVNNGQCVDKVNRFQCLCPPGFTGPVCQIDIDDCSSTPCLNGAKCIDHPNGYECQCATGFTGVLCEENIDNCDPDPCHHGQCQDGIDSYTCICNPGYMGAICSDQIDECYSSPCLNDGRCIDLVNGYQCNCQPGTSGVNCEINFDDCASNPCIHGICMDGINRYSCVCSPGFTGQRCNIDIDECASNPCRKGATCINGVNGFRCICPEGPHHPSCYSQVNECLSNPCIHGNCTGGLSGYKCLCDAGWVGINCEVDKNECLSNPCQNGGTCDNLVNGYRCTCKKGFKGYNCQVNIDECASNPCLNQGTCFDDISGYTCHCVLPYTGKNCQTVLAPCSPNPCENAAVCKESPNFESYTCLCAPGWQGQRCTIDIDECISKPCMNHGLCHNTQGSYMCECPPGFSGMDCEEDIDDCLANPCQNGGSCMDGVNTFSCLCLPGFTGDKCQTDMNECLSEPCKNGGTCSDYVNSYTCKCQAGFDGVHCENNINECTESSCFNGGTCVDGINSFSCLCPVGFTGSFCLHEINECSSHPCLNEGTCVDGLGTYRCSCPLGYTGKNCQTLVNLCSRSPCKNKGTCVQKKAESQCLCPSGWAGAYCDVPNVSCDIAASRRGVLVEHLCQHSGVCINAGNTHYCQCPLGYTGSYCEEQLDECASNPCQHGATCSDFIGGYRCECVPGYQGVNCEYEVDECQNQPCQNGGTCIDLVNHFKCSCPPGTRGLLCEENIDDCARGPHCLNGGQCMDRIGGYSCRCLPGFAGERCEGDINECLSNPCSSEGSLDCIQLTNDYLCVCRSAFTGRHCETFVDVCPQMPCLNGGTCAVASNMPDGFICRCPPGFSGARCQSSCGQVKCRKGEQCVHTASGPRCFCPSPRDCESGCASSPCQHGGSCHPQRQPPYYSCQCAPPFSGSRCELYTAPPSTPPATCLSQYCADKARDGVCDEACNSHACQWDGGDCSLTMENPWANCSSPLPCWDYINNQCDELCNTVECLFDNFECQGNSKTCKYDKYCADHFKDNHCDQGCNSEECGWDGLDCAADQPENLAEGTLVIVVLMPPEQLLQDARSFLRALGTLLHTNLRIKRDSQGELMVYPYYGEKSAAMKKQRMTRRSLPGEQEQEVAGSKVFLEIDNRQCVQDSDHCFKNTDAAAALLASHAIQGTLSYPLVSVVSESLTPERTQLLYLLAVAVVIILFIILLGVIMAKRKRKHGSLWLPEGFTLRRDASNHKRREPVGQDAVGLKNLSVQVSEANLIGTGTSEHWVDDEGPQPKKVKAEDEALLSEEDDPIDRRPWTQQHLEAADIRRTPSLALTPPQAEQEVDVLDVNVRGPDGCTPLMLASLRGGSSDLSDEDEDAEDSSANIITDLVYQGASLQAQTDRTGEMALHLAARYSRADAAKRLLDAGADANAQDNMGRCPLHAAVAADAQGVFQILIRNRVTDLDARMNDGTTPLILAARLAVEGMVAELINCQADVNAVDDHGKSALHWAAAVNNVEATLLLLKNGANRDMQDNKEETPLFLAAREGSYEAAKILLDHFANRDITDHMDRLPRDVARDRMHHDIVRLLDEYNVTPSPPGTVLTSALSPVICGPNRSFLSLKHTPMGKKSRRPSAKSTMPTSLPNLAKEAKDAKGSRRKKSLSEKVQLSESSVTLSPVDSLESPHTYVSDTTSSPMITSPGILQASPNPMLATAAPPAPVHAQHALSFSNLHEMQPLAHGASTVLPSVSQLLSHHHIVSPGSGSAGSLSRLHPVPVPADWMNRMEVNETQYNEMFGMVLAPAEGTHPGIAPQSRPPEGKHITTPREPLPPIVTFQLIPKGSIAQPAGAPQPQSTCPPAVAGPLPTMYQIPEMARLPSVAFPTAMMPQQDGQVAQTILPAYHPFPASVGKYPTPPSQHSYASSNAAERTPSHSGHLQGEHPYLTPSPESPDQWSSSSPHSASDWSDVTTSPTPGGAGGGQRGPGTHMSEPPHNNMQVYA
structure (smiles),measurement,setting,value
CCOC(=O)C1=C[C@@H](C(C)(C)C)N(S(=O)(=O)c2ccc(C)cc2)[C@H]1c1cccc2ccccc12,composite z-score,[1],0.0905
same,composite z-score,[2],-0.0282
same,composite z-score,[3],-0.0724
same,composite z-score,[4],0.0331
same,composite z-score,[5],1.08
same,composite z-score,[6],0.541
same,composite z-score,[7],0.876
same,z-score,[8],-4.42 (inactive)
same,composite z-score,[9],0.692
same,composite z-score,[10],-0.0296
[N-]=[N+]=NCc1ccccc1[C@@H]1OC(c2ccc(OCCCO)cc2)=N[C@]1(CCS(=O)(=O)c1ccccc1)C(=O)O,composite z-score,[1],0.561
same,composite z-score,[2],-0.0845
same,composite z-score,[3],0.0116
same,composite z-score,[4],0.396
same,composite z-score,[5],0.797
same,composite z-score,[6],1.92
same,composite z-score,[7],0.733
same,z-score,[8],5.28 (inactive)
same,composite z-score,[9],0.641
same,composite z-score,[10],-0.0994
OCCCC1=CC(c2ccc(CN3CCCC3)cc2)N(Cc2cc3c(cc2Br)OCO3)CC1 (stereo not given),composite z-score,[1],0.492
same,composite z-score,[2],0.52
same,composite z-score,[3],-0.135
same,composite z-score,[4],-0.373
same,composite z-score,[5],-0.108
same,composite z-score,[6],-0.384
same,composite z-score,[7],0.748
same,z-score,[8],-0.0594 (inactive)
same,composite z-score,[9],0.47
same,composite z-score,[10],-0.0237
CCOC(=O)C[C@H]1[C@H](OC(=O)Cc2ccc3c(c2)OCO3)[C@@H](NC(=O)c2ccc3ccccc3n2)c2cc(OCCCO)ccc2N1C(=O)c1ccc2ccccc2n1,composite z-score,[1],-0.5
same,composite z-score,[2],0.185
same,composite z-score,[3],-0.103
same,composite z-score,[4],1.03
same,composite z-score,[5],0.568
same,composite z-score,[6],0.54
same,composite z-score,[7],1.01
same,z-score,[8],-2.11 (inactive)
same,composite z-score,[9],0.37
same,composite z-score,[10],0.171
O=C1O[C@@H](c2ccccc2)[C@@H](c2ccccc2)N2[C@@H](c3ccc(OCCO)cc3)[C@]3(C(=O)Nc4ccc(C#CC5=CCCCC5)cc43)[C@@H](C(=O)NC[C@H](O)c3ccccc3)[C@H]12,composite z-score,[1],-0.94
same,composite z-score,[2],0.297
same,composite z-score,[3],-0.0384
same,composite z-score,[4],0.6
same,composite z-score,[5],1.48
same,composite z-score,[6],0.655
same,composite z-score,[7],1.13
same,z-score,[8],2.03 (inactive)
same,composite z-score,[9],0.126
same,composite z-score,[10],-0.142
COCCOC(=O)N1C(=O)[C@@]2(c3cc(C#CC4(O)CCCCCC4)ccc31)[C@H](c1ccc(O)cc1)N1[C@H](c3ccccc3)[C@H](c3ccccc3)OC(=O)[C@H]1[C@@H]2C(=O)N1CCN(c2ncccn2)CC1,composite z-score,[1],-0.133
same,composite z-score,[2],0.837
same,composite z-score,[3],0.0702
same,composite z-score,[4],0.292
same,composite z-score,[5],0.895
same,composite z-score,[6],1.33
same,composite z-score,[7],1.24
same,z-score,[8],0.821 (inactive)
same,composite z-score,[9],0.756
same,composite z-score,[10],0.132
CCOC(=O)C=Cc1cccc(C)c1O,composite z-score,[1],-0.071
same,composite z-score,[2],-0.232
same,composite z-score,[3],-0.0348
same,composite z-score,[4],-0.0154
same,composite z-score,[5],0.177
same,composite z-score,[6],0.306
same,composite z-score,[7],-0.155
same,z-score,[8],1.5 (inactive)
same,composite z-score,[9],-0.488
same,composite z-score,[10],-0.236
[N-]=[N+]=Nc1ccccc1C[C@]1(C(=O)NCC(O)CO)COC(c2ccc(OCCCO)cc2)=N1 (stereo not given in full),composite z-score,[1],0.502
same,composite z-score,[2],0.475
same,composite z-score,[3],0.0154
same,composite z-score,[4],0.859
same,composite z-score,[5],-0.33
same,composite z-score,[6],1.43
same,composite z-score,[7],1.14
same,z-score,[8],2.1 (inactive)
same,composite z-score,[9],0.255
same,composite z-score,[10],-0.0994
CCCC1(C(=O)OC)C=C2C(=C(C)C(=O)C2C)CN1 (stereo not given),composite z-score,[1],0.948
same,composite z-score,[2],-0.313
same,composite z-score,[3],-0.0296
same,composite z-score,[4],-0.0572
same,composite z-score,[5],-0.326
same,composite z-score,[6],-0.74
same,composite z-score,[7],0.188
same,z-score,[8],3.02 (inactive)
same,composite z-score,[9],0.454
same,composite z-score,[10],-0.0645
C=CCNC(=O)[C@@H]1[C@H]2C(=O)O[C@H](c3ccccc3)[C@H](c3ccccc3)N2[C@H](c2ccccc2OCCO)[C@@]12C(=O)Nc1ccc(C#CCCO)cc12,composite z-score,[1],-0.501
same,composite z-score,[2],0.143
same,composite z-score,[3],0.0013
same,composite z-score,[4],0.0379
same,composite z-score,[5],0.611
same,composite z-score,[6],0.99
same,composite z-score,[7],1.19
same,z-score,[8],-0.452 (inactive)
same,composite z-score,[9],0.954
same,composite z-score,[10],0.154
COC(=O)[C@@]1(Cc2ccc(OC)cc2)[C@H]2c3cc(C(=O)N4CCCC4)n(CCO)c3C[C@H]2CN1C(=O)c1ccccc1,composite z-score,[1],0.0734
same,composite z-score,[2],-0.562
same,composite z-score,[3],0.418
same,composite z-score,[4],1.18
same,composite z-score,[5],1.55
same,composite z-score,[6],1.77
same,composite z-score,[7],0.764
same,z-score,[8],1.45 (inactive)
same,composite z-score,[9],0.691
same,composite z-score,[10],0.34
CCOC(=O)C[C@H]1[C@H](OC(=O)c2ccc(C(=O)c3ccccc3)cc2)[C@@H](NC(=O)C2CCCCC2)c2cc(OCCCO)ccc2N1C(=O)c1ccc2ccccc2n1,composite z-score,[1],-0.244
same,composite z-score,[2],0.213
same,composite z-score,[3],-0.0885
same,composite z-score,[4],0.735
same,composite z-score,[5],1.03
same,composite z-score,[6],0.532
same,composite z-score,[7],0.722
same,z-score,[8],0.0852 (inactive)
same,composite z-score,[9],0.842
same,composite z-score,[10],0.382
CCCCC(O)C1C=CC2C(=O)N(C)C(=O)C2N1N(c1ccccc1)c1ccccc1 (stereo not given),composite z-score,[1],0.555
same,composite z-score,[2],1.3
same,composite z-score,[3],0.0748
same,composite z-score,[4],0.0636
same,composite z-score,[5],1.14
same,composite z-score,[6],1.25
same,composite z-score,[7],0.999
same,z-score,[8],0.667 (inactive)
same,composite z-score,[9],0.701
same,composite z-score,[10],0.0497
COc1cc2c(cc1O)C(C1CC1)N(Cc1cccc(OC(F)(F)F)c1)CC2 (stereo not given),composite z-score,[1],-0.119
same,composite z-score,[2],0.257
same,composite z-score,[3],-0.101
same,composite z-score,[4],0.248
same,composite z-score,[5],-0.725
same,composite z-score,[6],1.39
same,composite z-score,[7],0.857
same,z-score,[8],0.329 (inactive)
same,composite z-score,[9],-0.182
same,composite z-score,[10],0.132
CC(CO)N1C(=O)[C@]2(C)C3C(=O)OCCC/C=C\[C@H]3OC23C=CCN(c2ccc(Cl)cc2)C(=O)[C@@H]13 (stereo not given in full),composite z-score,[1],-0.167
same,composite z-score,[2],-0.258
same,composite z-score,[3],-0.19
same,composite z-score,[4],0.0755
same,composite z-score,[5],-0.27
same,composite z-score,[6],-0.639
same,composite z-score,[7],1.25
same,z-score,[8],-0.906 (inactive)
same,composite z-score,[9],-0.456
same,composite z-score,[10],-0.266
Cc1ccc(S[C@]2(C(=O)NCc3ccccc3)CC(=O)N(C3CCCCC3)[C@@H]2c2ccc(CO)cc2I)cc1,composite z-score,[1],1.27
same,composite z-score,[2],-0.0582
same,composite z-score,[3],0.11
same,composite z-score,[4],0.339
same,composite z-score,[5],0.553
same,composite z-score,[6],1.17
same,composite z-score,[7],1.19
same,z-score,[8],-2.84 (inactive)
same,composite z-score,[9],0.455
same,composite z-score,[10],-0.132
O=C1O[C@@H](c2ccccc2)[C@@H](c2ccccc2)N2[C@@H](c3ccc(O)cc3)[C@]3(C(=O)Nc4ccc(C#CCCO)cc43)[C@@H](C(=O)N3CCN(c4ncccn4)CC3)[C@H]12,composite z-score,[1],-1.14
same,composite z-score,[2],-0.307
same,composite z-score,[3],-0.265
same,composite z-score,[4],0.204
same,composite z-score,[5],0.973
same,composite z-score,[6],0.564
same,composite z-score,[7],1.35
same,z-score,[8],-1.55 (inactive)
same,composite z-score,[9],-0.925
same,composite z-score,[10],-1.27
